Sampled rows, rich in hits. Any-hit rate of the full collection: about 2.1%.
PTAP TSG101 blk: qHTS Assay for Iinhibitors of HIV-1 Budding by Blocking the Interaction of PTAP/TSG101; 340,000 tested, under 10 active; AID 493005, 2010; Fluorescence polarization, FITC-PTAP peptide / Tsg101 binding; Tumor susceptibility gene 101 protein (Homo sapiens), Q99816; Potency, µM (series often up to 115 µM), without a hit: top-dose activity change, negative = inhibition, most hits filed as inhibitors; active = well fitted inhibition curve with a large enough effect in the main read-out, with a control signal flat, not every such curve was filed as active; inconclusive = small, poorly fitted or top-dose-only effect, or effect the other way, or a change in a side signal; inactive = no such curve, though single readings can be large or run the other way; also: % of control where 0% means no effect
Target sequence (Q99816 whole entry, looked up): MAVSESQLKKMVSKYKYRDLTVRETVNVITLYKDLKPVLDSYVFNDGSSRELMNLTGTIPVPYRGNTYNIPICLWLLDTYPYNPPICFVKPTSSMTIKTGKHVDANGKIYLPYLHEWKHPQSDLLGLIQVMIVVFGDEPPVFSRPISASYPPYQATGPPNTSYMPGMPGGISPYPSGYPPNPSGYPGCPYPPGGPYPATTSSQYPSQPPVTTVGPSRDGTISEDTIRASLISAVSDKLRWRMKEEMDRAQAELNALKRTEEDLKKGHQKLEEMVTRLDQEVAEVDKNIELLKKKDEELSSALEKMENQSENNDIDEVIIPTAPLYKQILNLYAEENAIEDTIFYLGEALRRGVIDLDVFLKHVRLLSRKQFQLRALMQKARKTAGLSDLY
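Tsg101 binding domain (10 uM final) was mixed with compound and a FITC-labeled PTAP peptide (50 nM final) in HEPES pH 7.5 buffer with NaCl, Tween 20, EDTA and TCEP; fluorescence polarization was read after 20 min at r.t.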
Abeta rescue: qHTS for compounds that reverse cellular toxicity of Amyloid beta (A-beta) peptide in yeast: Primary Screen | yeast expressing A-beta42, growth rescue, OD600, 48 h; response scale: 0% DMSO, 100% iron-clioquinol control | Potency, µM (top dose mostly 46.1 µM), hits mostly activators | 410,000 compounds, 0.063% hits | AID 1347071, 2019; also: nearly all actives have a fitted effect of over 55% in size
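Yeast A-beta toxicity model in growth medium with pinned compounds, 48 h at 30 C; growth read as absorbance at 600 nm. Normalized to FeCl3/clioquinol equimolar mix (positive) and DMSO (negative).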
FUS yeast rescue: qHTS for Suppressors of FUS Proteinopathy: Primary screen using FUS-linked yeast assay; S. cerevisiae FUS-expressing, growth rescue, OD600, 24 h; Potency, µM (series often up to 76.6 µM), hits mostly activators; 390,000 compounds, 0.24% hits;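 also: plate controls were DMSO vehicle for no effect and reference control for full effect; nearly all actives have a fitted effect of over 55% in size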
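Quantitative HTS measuring growth restoration of FUS-toxic yeast. Galactose-induced cells (OD 0.005) were exposed 24hr at 30C to compounds at several concentrations, then absorbance at 600 nm was recorded.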
aSyn yeast inh: qHTS of alpha-syn Inhibitors. 370,000 compounds, 0.14% hits. AID 652106, 2013. Potency, µM (doses to about 46.1 µM), for the others: at the highest dose growth rescue (activation), most hits filed as activators. Yeast expressing alpha-synuclein, growth rescue, BacTiter-Glo, 24 h; also: % of control where 0% means no effect; nearly all actives have a fitted effect of over 65% in size
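Screening used galactose-induced yeast with toxic alpha-synuclein levels, exposed to compound for 24 hr at 30 deg C. Cell growth, read with BacTiter-Glo luminescence, gave the measured signal.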
TDP-43 yeast inh: qHTS of TDP-43 Inhibitors; TDP-43 expressing yeast growth rescue, BacTiter-Glo, 24 h; Potency, µM (series often up to 46.1 µM), for inactives: at the highest dose growth rescue (activation), most hits filed as activators; 410,000 compounds, 1.8% hits; AID 652104, 2013; also: % of control where 0% means no effect; nearly all actives have a fitted effect of over 50% in size
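Galactose-induced TDP-43 yeast, OD600=0.02, compound pinned; 24 hr, 30 deg C; BacTiter-Glo luminescence for growth. Inhibitors of TDP-43 toxicity read as activators.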
Active calls of the source: *; i = inactive; u = inconclusive; x = no result shown; [ ] = dose if it differs, or a comment. Unless noted, calls follow the shape of the dose curve; as a rule, active = well fitted curve in the direction sought with a large enough effect; inconclusive = small, poorly fitted or top-dose-only effect, or another doubt; inactive = no such curve, though single readings can be large; an effect the other way counts as inactive or inconclusive. Potency is read from the fitted curve at half-maximal effect.

SMILES	PTAP TSG101 blk	Abeta rescue	FUS yeast rescue	aSyn yeast inh	TDP-43 yeast inh
Cc1ccc(O)c(N=Nc2ccccc2)n1	-4.2%	i	i	-74.2%	11.2µM*
Oc1ccccc1CNc1cccc2cccnc12	2.2%	i	i	-25.2%	14.1µM*
NC1=NC(=O)/C(=C\c2ccc(-c3ccccc3[N+](=O)[O-])o2)S1	x	x	x	-1.6%	x
COc1ccc(C(C)(NC(C)=O)c2nc(-c3cccc(NC(C)=O)c3)cs2)cc1 (configuration not stated)	x	i	i	-12.6%	10.7%
Cn1cccc1-c1cc2n(n1)CCC(=O)N2CC(=O)Nc1ccc(F)cc1Cl	x	i	i	x	u
COc1ccccc1NCc1nc2ccccc2n1C	x	x	i	x	x
CCCCSCCCNC(=O)c1c[nH]c2ccc(S(=O)(=O)Nc3cccc(OC)c3)cc2c1=O	x	i	i	x	3.6%
COC(=O)C1=NN(C(=O)c2cccc(Br)c2)C(O)(c2ccc(Cl)cc2)C1 (configuration not stated)	-0.7%	i	i	17.8µM*	u
Cc1cc(Br)c(OCc2ccc(C(=O)N/N=C3\CC4CC=CC34)cc2)c(Br)c1 (configuration not stated)	-3.5%	i	i	9.7%	25.1µM*
Cc1nc2nc(SCC(=O)NCCc3ccccc3)nn2c(C)c1Cc1c(F)cccc1Cl	x	i	u	x	22.4µM*
COCCNC(=O)CSc1nc(-c2ccccc2)[nH]c1-c1ccc(OC)cc1	x	i	i	x	11.1%
Cc1ccccc1N1CCN(S(=O)(=O)c2ccc3c(c2)n(C)c(=O)c(=O)n3C)CC1	x	x	i	x	x
O=C(Nc1ccc2c(c1)OCCO2)C(c1ccc(C(F)(F)F)cc1)n1c(=O)c(-c2cc3ccccc3[nH]2)nc2ccccc21 (configuration not stated)	x	u	i	10µM*	u
COCCCn1c(-c2ccco2)nc2ccccc2c1=O	1.2%	i	i	-17.6%	17.5%
CC(C)(C)c1ccc(S(=O)(=O)N2CCCC(C(=O)NCc3cccs3)C2)cc1 (configuration not stated)	x	x	i	x	x
Clc1ccc(-c2nn3cnnc3s2)c(Cl)c1	-7.7%	i	i	3.8%	17.8µM*
Fc1ccc(CNc2ncnc3onc(-c4ccc(F)cc4)c23)cc1	x	i	i	1.0%	12.6µM*
COc1ccc(C)cc1NS(=O)(=O)c1cnc(N)nc1	x	i	i	x	16.2%
CC(=O)c1ccc(Sc2nnnn2-c2ccccc2)c([N+](=O)[O-])c1	-0.1%	i	i	-18.6%	20µM*
S=C(N/N=C/c1ccco1)NC1CC2CCC1C2 (configuration not stated)	0.3%	u	i	-9.7%	14.1µM*
CNC(=O)c1ccc2c(c1)N(Cc1cc(C)ccc1C)C(=O)c1ccccc1S2	x	i	u	x	15.8µM*
Cc1cccc(C)c1NC(=O)C1(C)CSCC(=O)N1Cc1ccco1 (configuration not stated)	x	i	i	-0.3%	2.4%
COc1ccc(NS(=O)(=O)c2ccc3ccccc3c2)c2ncccc12	-5.3%	4.47µM*	i	u	u
COc1ccc(CNC(=O)c2ccc3c(c2)nc2n3CCCCC2)c(OC)c1	x	i	i	x	9.7%
COc1ccc(F)cc1C1=CC(=O)C[C@H](c2ccc3c(c2)OCO3)C1	-0.8%	i	i	1.4%	22.4µM*
SMILES	PTAP TSG101 blk	Abeta rescue	FUS yeast rescue	aSyn yeast inh	TDP-43 yeast inh
Cc1nc([N+](=O)[O-])c(Br)n1Cc1ccc(Cl)c(Cl)c1	-1.5%	i	i	-10.0%	14.1µM*
COc1ccc(N2CCN(C(=O)CSc3nnc4c(C)cc5ccc(C)c(C)c5n34)CC2)cc1	-1.3%	i	u	-1.5%	14.1µM*
O=C(O)CC(CC(=O)O)c1ccc2c(c1)OCO2	x	x	x	0.0%	x
O=S(=O)(NCc1csc(-c2cccs2)n1)c1ccc(Cl)cc1	-2.9%	i	i	14.6%	u
COc1ccc(-c2cn3nc(N4CCC(C(=O)NCc5ccccc5F)CC4)sc3n2)cc1	x	i	i	x	2.4%
CCCCOc1ccc(C2C(=O)N(C3CCCCC3)CC(=O)N2CC2CCCO2)cc1 (configuration not stated)	-4.5%	i	8.91µM*	5.8%	2.3%
c1ccc(CCNc2ccc3ncc(-c4cccc5ccccc45)n3n2)nc1	x	i	i	-1.7%	-6.4%
COc1ccc(CN2C(=O)C(CC(=O)NC3CCCCC3)CC(C(=O)N(C)C)=C2C)cc1 (configuration not stated)	x	i	i	3.55µM*	-3.6%
COc1ccc(-n2cnc3c(N)nc(N)nc32)cc1	-2.0%	i	i	2.9%	24.1%
COc1ccc(C(=O)N/N=C(\C)c2ccccn2)cc1OC	-7.9%	i	i	8.3%	13.8%
CC(=O)N1N=C(c2cccc([N+](=O)[O-])c2)OC1c1cccc(Br)c1 (configuration not stated)	-1.4%	i	i	-5.5%	19.0%
O=C(COc1ccc(Cl)cc1Cl)Nc1ccc(C(=O)OC2CCCCC2)cc1	x	i	i	x	-1.5%
C[C@H](CO)N1C[C@H](C)[C@@H](CN(C)S(=O)(=O)c2ccccc2)Oc2c(NC(=O)NC3CCCCC3)cccc2C1=O	1.6%	i	31.6µM*	-9.1%	-5.0%
COc1ccc(S(=O)(=O)N(C)C[C@H]2Oc3ccc(NC(=O)Cc4ccccc4)cc3C(=O)N([C@H](C)CO)C[C@@H]2C)cc1	-4.8%	i	28.2µM*	1.0%	18.0%
Cc1cc(CNC(=O)COc2cc(F)ccc2[N+](=O)[O-])c2ccccc2n1	-1.1%	i	i	-6.6%	x
CCNC(=O)CN(c1ccc(Cl)cc1)S(=O)(=O)c1ccccc1	-6.5%	i	i	-6.0%	11.2µM*
COc1cccc(/C=C2\CC3(OC(=O)c4ccc(F)cc4)CCCN2C3)c1 (configuration not stated)	x	x	i	x	x
Cc1ccc(Cn2c(C(CO)Nc3nc(-c4ccc(F)cc4)cs3)nc3ccccc32)cc1 (configuration not stated)	-2.2%	u	u	-52.1%	-70.8%
Fc1ccc(-c2cc(-c3ccccc3)c3c(n2)-c2cc(F)ccc2OC3)cc1	x	i	i	x	-9.0%
CC(=O)c1cccc(-c2ccnc3c2CC(C(=O)Nc2ccc(C(C)C)cc2)O3)c1 (configuration not stated)	x	u	i	11.3%	20µM*
Cc1ccc(-c2nc3cc(C)c(Br)c(C)n3c2CC(C)(C)C)cc1	x	i	i	-14.3%	3.9%
COc1ccc(Cl)cc1C1=CC(=O)C[C@H](c2ccc(F)cc2)C1	-3.2%	i	i	1.6%	12.6µM*
COc1cccc(=O)c2c(C)n(C)c(C)c12	-3.7%	i	28.2µM*	-0.5%	24.7%
CCn1c(C)c(C)c2cc(C(=O)N3CCCC3)ccc21	-3.4%	i	i	-1.5%	-10.6%
Cc1ccc(C(=O)Oc2ccc(Cl)c3cccnc23)cc1[N+](=O)[O-]	-2.2%	i	x	-48.0%	u
Cc1ccc(C)c(N2CCN(C(=O)C3CCCN(c4ncnc5c4nc4n5CCCCC4)C3)CC2)c1 (configuration not stated)	-6.2%	i	u	1.8%	25.1µM*
Nc1cccc2c1C(=O)N(Cc1cccc(Cl)c1)C2=O	-1.4%	i	i	u	20µM*

Source: PubChem BioAssay (National Center for Advancing Translational Sciences (NCATS))
